Holding throughout (test): NCI-60 one-dose screen, 48 h (100 = growth as untreated, 0 = no growth, -100 = all killed)
The subject of one test is NCI-H23 lung. As to conditions: 10 µM.
Another test relates to HOP-92 NSCLC. As to conditions: 10 µM.
The next test relates to K-562 leukemia. As to conditions: 10 µM.
Another test relates to MDA-MB-231 breast. The note with it: 10 µM.
The next test relates to RXF 393 renal. The note with it: 10 µM.
In another test the test system is LOX IMVI melanoma. As to conditions: 10 µM.
Another test deals with UO-31 renal. The note with it: 10 µM.
The test system of the next test is CCRF-CEM leukemia. As to conditions: 10 µM.
The subject of a further test is MOLT-4 leukemia. The note with it: 10 µM.
A further test has as its system SR leukemia. The note with it: 10 µM.
Another test relates to HS 578T breast. The note with it: 10 µM.
The next test deals with SW-620 colon. As to conditions: 10 µM.
A further test concerns KM12 colon. The note with it: 10 µM.
For the next test, the system named is MDA-MB-468 breast. As to conditions: 10 µM unless noted.
For the next test, the system named is COLO 205 colon. As to conditions: 10 µM.
The test system of the next test is NCI-H522 lung. As to conditions: 10 µM.
A further test concerns OVCAR-5 ovarian. As to conditions: 10 µM.
For a further test, the system named is NCI/ADR-RES ovarian. The note with it: 10 µM.
Another test deals with T-47D breast. As to conditions: 10 µM.
For another test, the system named is MCF7 breast. As to conditions: 10 µM.

About 83,000 compounds went through this panel and 20% of them were active in at least one assay; those are over-represented in the sample as a whole.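 Cell lines were cultured in 96-well plates, exposed to a single compound concentration, and assessed for percent growth 48 hours later.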 A number with no mark means an inactive call. Active and inactive are the calls of the source. The calls were made as follows: active = growth percent below 10; inactive = the rest.

Turning to `CC12OOC(C)(OO1)C2CCC(=O)NCCCNc1ccnc2cc(Cl)ccc12` (stereo unspecified), the growth was 68.8% in the test with NCI-H23 lung; 4.9% (active) with HOP-92 NSCLC; 4.06% (active) with K-562 leukemia; 82.7% in the test on MDA-MB-231 breast; 4.73% (active) in the test with RXF 393 renal; -92.8% (active) with LOX IMVI melanoma. Besides, the growth is -99.4% (active) with UO-31 renal; 3.13% (active) in the test with CCRF-CEM leukemia; 34.6% in the test with MOLT-4 leukemia; -36.1% (active) in the test with SR leukemia; 103% in the test with HS 578T breast; 18.9% with SW-620 colon. The growth was 86.4% with KM12 colon and -52.7% (active) in the test on MDA-MB-468 breast.

Take `O=C(/C=C/c1ccccc1Cl)c1nc2ccccc2n1Cc1ccc(F)cc1`: the growth was -78.2% (active) in the test with NCI-H23 lung; -65.4% (active) in the test on HOP-92 NSCLC; -83.5% (active) in the test on COLO 205 colon; -25.9% (active) with K-562 leukemia; -97.8% (active) in the test on RXF 393 renal; -99.6% (active) with UO-31 renal. The growth in the test on CCRF-CEM leukemia was -25.4% (active); in the test with MOLT-4 leukemia it was -16.2% (active); in the test with SR leukemia it was -27.9% (active); in the test on KM12 colon, -60.5% (active); in the test with MDA-MB-468 breast it was -94.1% (active).

With `COc1cc(OC)c(S(=O)(=O)N(CCCl)CCCl)cc1C(=O)/C=C/c1ccc(C)cc1`, the growth was 70.5% in the test with HOP-92 NSCLC; 82.6% in the test with NCI-H522 lung; 70.9% in the test with K-562 leukemia; 35% in the test with MDA-MB-231 breast; -17.9% (active) in the test with RXF 393 renal; -24% (active) with LOX IMVI melanoma. The growth was 55.6% with UO-31 renal; 70.7% in the test on CCRF-CEM leukemia; 82.4% in the test with MOLT-4 leukemia; 53.6% in the test on SR leukemia; 91.7% in the test with OVCAR-5 ovarian; 56.8% in the test with HS 578T breast. The growth was 63.2% in the test with NCI/ADR-RES ovarian; 88% in the test on T-47D breast; 82.8% in the test with SW-620 colon; 63.6% in the test with MCF7 breast; 81.1% in the test on KM12 colon.

For the molecule `CC(=C\C(=O)Oc1ccc2c3c1OC1C(O)CCC4(O)C(C2)N(CC2CCC2)CCC314)/C=C1\CCCc2ccccc21` (stereo unspecified), the growth in the test with NCI-H23 lung is 64.3%; with HOP-92 NSCLC, 34.2%; in the test with COLO 205 colon, 39.4%; with K-562 leukemia, 19.7%; in the test on MDA-MB-231 breast, 75.3%; with RXF 393 renal, 37.7%. The growth was 5.47% (active) in the test with LOX IMVI melanoma; 33.8% with UO-31 renal; 31.1% with MOLT-4 leukemia; 59.8% in the test with HS 578T breast; 28.4% with SW-620 colon; 40.5% in the test on KM12 colon. The growth with MDA-MB-468 breast is -15.4% (active).

With `O=C(/C=C/c1ccc(Cl)cc1Cl)c1nc2ccccc2n1Cc1ccc(F)cc1`, the growth in the test with NCI-H23 lung is 47.8%; in the test with HOP-92 NSCLC, 36.6%; in the test with COLO 205 colon, 83.6%; in the test on K-562 leukemia it was 14.5%; in the test with RXF 393 renal it was 32.4%; in the test on UO-31 renal, 36.5%. Further, the growth is -10.2% (active) with CCRF-CEM leukemia; 4.16% (active) in the test with MOLT-4 leukemia; -1.72% (active) in the test on SR leukemia; 67.3% in the test with OVCAR-5 ovarian; 42.2% in the test on NCI/ADR-RES ovarian; 27.2% with T-47D breast. Besides, the results for the growth in the test on KM12 colon and in the test with MDA-MB-468 breast were 53% and 12.3%, respectively.

For the molecule `O=C(/C=C/c1ccc(F)cc1)c1nc2ccccc2n1Cc1ccc(Br)cc1`, the growth was -75.4% (active) in the test on NCI-H23 lung; -51.5% (active) in the test with HOP-92 NSCLC; -12.7% (active) in the test on K-562 leukemia; -91.1% (active) in the test on RXF 393 renal; -92.5% (active) in the test with UO-31 renal; -1.81% (active) with CCRF-CEM leukemia. The growth in the test on MOLT-4 leukemia was -13.4% (active); in the test with SR leukemia, -19.5% (active); in the test with T-47D breast it was -52.5% (active); in the test with KM12 colon, -25.3% (active); in the test with MDA-MB-468 breast, -90.8% (active).

`O=C(NC([Se])=NC1CCCCC1)c1ccc2c(c1)OCO2`: the growth was 118% with HOP-92 NSCLC; 74.3% with K-562 leukemia; 68.5% in the test on MDA-MB-231 breast; 65.9% in the test on RXF 393 renal; 81.6% in the test on LOX IMVI melanoma; 38.5% in the test on UO-31 renal. Also, the growth was 35.3% in the test on CCRF-CEM leukemia; 55.6% in the test with MOLT-4 leukemia; 60.3% in the test with SR leukemia; 72% in the test on OVCAR-5 ovarian; 60.8% in the test on HS 578T breast; 34.4% with NCI/ADR-RES ovarian. For the same molecule, the growth was -0.387% (active) in the test with T-47D breast; 41.2% in the test on SW-620 colon; 81.6% with MCF7 breast; 32.4% in the test on KM12 colon; 77.1% in the test on MDA-MB-468 breast.

With `O=C(/C=C/c1cccc(Br)c1)c1nc2ccccc2n1Cc1ccc(F)cc1`, the growth is 34% in the test on NCI-H23 lung; 19.3% with HOP-92 NSCLC; 5.36% (active) in the test on K-562 leukemia; 6.83% (active) in the test on RXF 393 renal; 41.8% in the test with UO-31 renal; -18.8% (active) in the test on CCRF-CEM leukemia. The growth in the test with MOLT-4 leukemia is 3.41% (active); in the test on SR leukemia, -7.31% (active); in the test with OVCAR-5 ovarian, 53.7%; with NCI/ADR-RES ovarian, 8.54% (active); in the test on T-47D breast it was 17.9%; in the test on KM12 colon, 41.4%. Also, the growth in the test on MDA-MB-468 breast is 4.89% (active).

For `CCOP(=O)(CC(F)(F)C(F)(F)F)OCC`, the growth was 50.4% in the test on NCI-H23 lung; -7.91% (active) with HOP-92 NSCLC; -68% (active) with COLO 205 colon; 5.12% (active) in the test on K-562 leukemia; 51.1% in the test with MDA-MB-231 breast; -64% (active) with LOX IMVI melanoma. Further, the growth was 25.1% in the test with UO-31 renal; 8.28% (active) with CCRF-CEM leukemia; 4% (active) in the test on MOLT-4 leukemia; 4.39% (active) in the test with SR leukemia; 82.2% with HS 578T breast; 17.3% in the test on T-47D breast. Moreover, the growth in the test on SW-620 colon is -8.33% (active); in the test with MCF7 breast, 9.98% (active); in the test on KM12 colon, 89.3%; in the test with MDA-MB-468 breast, -59.3% (active).

Take `CC1=C(COCCOC(=O)c2ccc(S(=O)(=O)F)cc2)C2=C(C)C3(CC3)[C@@](C)(O)C(=O)C2=C1`: the growth in the test on NCI-H23 lung is -85.6% (active); with HOP-92 NSCLC, -29.7% (active); in the test with COLO 205 colon, -73% (active); in the test on K-562 leukemia, 32.6%; in the test with MDA-MB-231 breast it was -27.2% (active); with RXF 393 renal, -81.4% (active). Besides, the growth is -62.7% (active) in the test on LOX IMVI melanoma; -33.3% (active) in the test with UO-31 renal; 15.8% in the test on CCRF-CEM leukemia; 36% in the test on MOLT-4 leukemia; -12.9% (active) in the test on HS 578T breast; 62.3% with SW-620 colon. Besides, the results for the growth in the test with MCF7 breast, in the test with KM12 colon and with MDA-MB-468 breast were 10.9%, 29.6% and -87.5% (active), respectively.

The values above are taken from PubChem BioAssay (NCI).
